Out of some 67,000 compounds screened, about 300 (0.45%) showed an effect of 50% or more. This is one part of a sample in which strong results are shown more often than they occur.

Polyketide synthase Pks13 (Mycobacterium tuberculosis (strain ATCC 25618 / H37Rv)), sequence (I6X8D2 whole entry): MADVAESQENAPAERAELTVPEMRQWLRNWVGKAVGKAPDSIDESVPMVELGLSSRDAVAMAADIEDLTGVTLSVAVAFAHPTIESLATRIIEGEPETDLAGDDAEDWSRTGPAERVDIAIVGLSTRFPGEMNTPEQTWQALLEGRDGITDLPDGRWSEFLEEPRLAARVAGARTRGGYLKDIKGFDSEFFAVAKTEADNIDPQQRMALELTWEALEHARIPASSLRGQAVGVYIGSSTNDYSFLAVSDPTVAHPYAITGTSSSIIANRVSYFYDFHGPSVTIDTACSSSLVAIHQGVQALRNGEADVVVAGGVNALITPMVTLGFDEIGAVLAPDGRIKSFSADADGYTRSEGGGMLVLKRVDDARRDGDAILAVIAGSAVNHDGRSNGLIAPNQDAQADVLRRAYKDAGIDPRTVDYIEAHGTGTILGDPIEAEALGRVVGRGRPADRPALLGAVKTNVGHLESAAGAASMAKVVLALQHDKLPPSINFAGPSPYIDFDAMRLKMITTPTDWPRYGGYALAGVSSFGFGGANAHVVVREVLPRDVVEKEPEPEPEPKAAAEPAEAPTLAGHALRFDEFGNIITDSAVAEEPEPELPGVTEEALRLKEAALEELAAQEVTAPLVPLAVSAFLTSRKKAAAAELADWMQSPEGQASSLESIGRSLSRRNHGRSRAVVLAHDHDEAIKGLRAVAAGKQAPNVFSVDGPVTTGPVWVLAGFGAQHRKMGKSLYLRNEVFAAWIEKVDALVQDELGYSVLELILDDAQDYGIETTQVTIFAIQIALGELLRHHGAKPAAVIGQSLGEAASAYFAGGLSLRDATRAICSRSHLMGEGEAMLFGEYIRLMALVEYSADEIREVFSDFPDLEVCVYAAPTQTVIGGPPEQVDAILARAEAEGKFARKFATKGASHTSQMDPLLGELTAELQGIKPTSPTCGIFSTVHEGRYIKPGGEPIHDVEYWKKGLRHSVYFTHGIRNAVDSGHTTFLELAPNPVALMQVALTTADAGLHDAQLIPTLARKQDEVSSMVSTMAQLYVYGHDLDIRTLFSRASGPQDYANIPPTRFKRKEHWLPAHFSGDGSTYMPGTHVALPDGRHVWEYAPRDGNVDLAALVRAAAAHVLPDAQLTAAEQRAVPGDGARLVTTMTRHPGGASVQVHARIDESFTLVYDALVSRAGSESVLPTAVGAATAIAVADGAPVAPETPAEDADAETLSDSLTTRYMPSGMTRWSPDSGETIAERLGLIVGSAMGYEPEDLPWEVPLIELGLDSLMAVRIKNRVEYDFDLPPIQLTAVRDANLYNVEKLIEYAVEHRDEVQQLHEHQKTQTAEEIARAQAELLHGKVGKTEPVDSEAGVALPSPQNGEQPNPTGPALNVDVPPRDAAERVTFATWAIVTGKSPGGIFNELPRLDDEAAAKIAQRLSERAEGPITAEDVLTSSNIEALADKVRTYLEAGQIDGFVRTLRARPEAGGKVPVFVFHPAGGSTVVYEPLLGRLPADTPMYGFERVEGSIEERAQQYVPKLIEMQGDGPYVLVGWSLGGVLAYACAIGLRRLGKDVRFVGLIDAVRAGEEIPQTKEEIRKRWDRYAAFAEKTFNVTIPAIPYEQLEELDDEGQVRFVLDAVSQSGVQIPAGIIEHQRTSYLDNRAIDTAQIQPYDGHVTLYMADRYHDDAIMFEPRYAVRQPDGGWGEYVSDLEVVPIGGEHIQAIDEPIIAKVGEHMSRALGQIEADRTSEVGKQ

This test addresses Polyketide synthase Pks13 (Mycobacterium tuberculosis (strain ATCC 25618 / H37Rv)) (UniProt I6X8D2). The test can be described thus: Mycobacterium tuberculosis Polyketide synthase 13 Thioesterase (PKS13). The note with it: 30 µM. Format: functional. Further details: scale not given: in the data most compounds retested in dose-response had high values.
For `Cc1cnc(N2CCC(c3ccccc3)CC2)nc1-c1ccnn1C`, the Percent Effect is -31.6%.

With `CCOC(=O)N1CCN(C(=O)c2cc(OCC)c3ccoc3c2)CC1`, the Percent Effect was 22.8%.

Turning to `Cc1nnc(N2C[C@@H](OCC3CCCC3)[C@H]3OCCC[C@H]32)s1`, the Percent Effect was -34.8%.

Turning to `COc1ccc(NC(C)C(=O)N2CCN(c3ccccc3)CC2)cn1` (stereo not given), the Percent Effect was 31.4%.

As for `COc1ccc2nc(C3CC3)cc(C(=O)NCc3noc(C)n3)c2c1`, the Percent Effect came out at 83.5%.

In the case of `COCCN1C[C@H]2CC[C@@H]1CN(CC(=O)Nc1ccn(C)n1)C2`, the Percent Effect is -11.6%.

Take `COCCNC(=O)c1nc(-c2cn(C)cn2)n2ccccc12`: the Percent Effect was 21.3%.

Regarding `Cc1ccc(NC(=O)c2nc3c(s2)CCCN3C(C)C)cn1`, the Percent Effect was -9.2%.

As for `COC(=O)Cn1cccc(S(=O)(=O)N2CCC(C)CC2)c1=O`, the Percent Effect was determined as 50.5%.

For `CCN(CC)[C@@H]1CN(Cc2cnn(C)c2)[C@@H]2COC[C@H]12`, the Percent Effect is -19.3%.

For the compound `CCN1C(=O)CC[C@@H]2[C@H]1CCN2S(=O)(=O)c1cccs1`, the Percent Effect was -25.3%.

On to `COCCN1CCc2cc(C(=O)N(C)C)c(NC(C)C)nc2CC1`, for which the Percent Effect is -2.98%.

On to `Cc1nc(CCNC(=O)NC(C)c2ccc3c(c2)OCCO3)cs1` (stereo not given), for which the Percent Effect is -9.04%.

`COCCS(=O)(=O)NCC(C)c1cccc(C)c1` (stereo not given): the Percent Effect was -20.8%.

In the case of `CC[C@H](C)[C@H](N)C(=O)Nc1nc(-c2cnc(N(C)CCO)nc2)cs1`, the Percent Effect was 27.2%.

For `Cc1csc(CNc2nc3c(s2)c(C)nn3C)n1`, the Percent Effect is 24%.

Turning to `CC(C)C(=O)N1C[C@H]2CCCN[C@H]2C1`, the Percent Effect was -32.8%.

As for `O=C1[C@H]2CN(c3ncccn3)C[C@H]2CN1CCN1CCCC1`, the Percent Effect is -2.18%.

`O=C(C1CCOCC1)N1CC[C@H]2[C@H]1CCN2c1nncs1`: the Percent Effect is -28.6%.

Consider `CCN(CC)C(=O)CCNc1cncc(-n2nc(C)cc2C)n1`, for which the Percent Effect is 10.2%.

Turning to `CC(=O)N1CCC(c2cc(C(F)(F)F)nc3nccn23)CC1`, the Percent Effect is 57.5%.

As for `Cc1noc([C@@]23CCO[C@@H]2CCN(C(=O)c2ccsc2)C3)n1`, the Percent Effect was -23.9%.

As for `Cc1nc(-c2ccc(Cl)s2)sc1C(=O)O`, the Percent Effect was 11.9%.

As for `Cc1cccc(NC(=O)c2[nH]nc(C(C)C)c2Br)n1`, the Percent Effect came to 73.4%.

For `CCc1cnc(N2C[C@H]3C[C@H](C(=O)N(C)C)[C@@H](C2)O3)nc1`, the Percent Effect is -7.42%.

Consider `NC(=O)c1cc(C2CC2)nc2ccc(F)cc12`, for which the Percent Effect was 87.8%.

With `CC(=O)N1[C@@H](C(=O)NCC2CC2)C[C@@H]2CN(Cc3ccco3)C[C@@H]21`, the Percent Effect amounted to -5.84%.

As to `CSCC(=O)N1C[C@H]2CC[C@@H]1CN(C1Cc3ccccc3C1)C2`, the Percent Effect was -8.9%.

For the compound `CC(=O)N1N=C(c2ccco2)OC1C(=O)NCC(C)C` (stereo not given), the Percent Effect was found to be 52.5%.

With `O=S1(=O)C[C@@H]2[C@H](C1)N(Cc1ncc[nH]1)CCN2Cc1cccnc1`, the Percent Effect is -6.48%.

The record behind these values is ChEMBL document CHEMBL3988442, “University of Dundee, Small-Polar-MMV Screening Library” (2021).
